We go through 34 molecules from ChEMBL document CHEMBL1961873, “Compounds: GSK PKIS; Assays: Nanosyn kinase panel” (2012).

In the first test the target is Cyclin-dependent kinase 2 (Homo sapiens) (UniProt P24941). The following applies: at 0.1 µM.
In general, inhibition refers to the drop in the measured response relative to a control, in per cent. As for `CN(c1ccc(NC(=O)Nc2c(Cl)cccc2Cl)cc1)c1ccnc(Nc2cccc(CS(C)(=O)=O)c2)n1`, the inhibition is 3.62%.

With `CCS(=O)(=O)c1ccc(OC)c(Nc2ncc(-c3cccc(-c4ccccc4F)c3)o2)c1`, the inhibition stood at 1.76%.

Turning to `CS(=O)(=O)CCNCc1ccc(-c2ccc3ncnc(Nc4ccc(OCc5ccccc5)c(Br)c4)c3c2)o1`, the inhibition is -2.31%.

`N#Cc1ccc(Oc2nccc(-c3c(-c4ccc(F)cc4)ncn3C3CCNCC3)n2)cc1`: the inhibition was 0.77%.

On to `Fc1ccc(-c2ncn(C3CCNCC3)c2-c2ccnc(Oc3ccc4c(c3)OCO4)n2)cc1`, for which the inhibition stood at 1.83%.

Take `COc1cc(N2CCN(C(C)C)CC2)ccc1Nc1nc(Nc2ccc(F)cc2C(=O)NC[C@@H](O)CO)c2cc[nH]c2n1`: the inhibition is -1.75%.

For the molecule `O=C1NC(=O)C(c2cccc(Cl)c2)=C1Nc1ccc(Cl)c(C(=O)O)c1`, the inhibition is 2%.

`NC(=O)c1cc(-c2ccncc2)cc(-c2ccccc2)c1N`: the inhibition was 2.79%.

Take `CS(=O)(=O)CCNCc1cc(-c2cc3c(Nc4ccc(OCc5cccc(F)c5)c(Cl)c4)ncnc3s2)cs1`: the inhibition was 3.05%.

As for `Cc1ccc(C(=O)NC2CCC2)cc1-c1ccc(C(=O)NCC2CC2)cc1`, the inhibition was found to be 2.38%.

Regarding `NC(=O)c1cc(-c2ccc(F)cc2)cc(-c2ccncc2)c1N`, the inhibition turned out to be 2.41%.

As for `O=C(Nc1n[nH]c2cc(-c3ccccc3)ccc12)C1CC1`, the inhibition worked out at 3.52%.

`O=C(Nc1n[nH]c2nc(-c3ccc(O)cc3)c(Br)cc12)C1CC1`: the inhibition was determined as 63.1%.

Turning to `C/C(Nc1ccc(S(N)(=O)=O)cc1)=C1/C(=O)Nc2ccccc21`, the inhibition was 7.75%.

Turning to `O=C1Nc2ccccc2/C1=C/Nc1ccc(-n2cncn2)cc1`, the inhibition was determined as 2.39%.

Regarding `CCc1nccc2c1nc(-c1nonc1N)n2CC`, the inhibition was 2.75%.

Take `CCN(CC)Cc1ccc(Nc2nccc(-c3cnn4ncccc34)n2)cc1`: the inhibition was found to be 39.5%.

With `Fc1ccc(-c2ncn(C3CCNCC3)c2-c2ccnc(Oc3ccc(F)c(F)c3)n2)cc1`, the inhibition was -1.17%.

For `C[C@@H](Oc1cc(-n2cnc3ccc(OCC4CCN(C)CC4)cc32)sc1C(N)=O)c1ccccc1Cl`, the inhibition was determined as 3.1%.

As to `COc1ccc2cc(-c3c(-c4ccncc4)nc(-c4ccc([S+](C)[O-])cc4C)n3C)ccc2c1` (stereo not drawn), the inhibition turned out to be 0.63%.

For `CN1CCN(CCCNc2nc3ccc(Oc4ccc(NC(=O)Nc5cc(C(F)(F)F)ccc5F)cc4)cc3[nH]2)CC1`, the inhibition is -3.51%.

For `Nc1nccc(-c2c(-c3ccc(F)cc3)ncn2C2CCC(O)CC2)n1` (stereo not drawn), the inhibition is -0.46%.

Turning to `c1ccc(Oc2ccc(Nc3ncc(-c4ccccc4)o3)cc2)cc1`, the inhibition was 0.43%.

On to `COc1ccc(-c2ccc3c(NC(=O)C4CC4)n[nH]c3n2)cc1`, for which the inhibition came to 1.61%.

As to `O=C(Nc1n[nH]c2nc(-c3ccco3)ccc12)C1CC1`, the inhibition stood at 3.24%.

Regarding `CCS(=O)(=O)c1ccc(OC)c(Nc2ncc(-c3ccccc3Cl)o2)c1`, the inhibition is 0.49%.

On to `CN(C)c1ccc2c(c1)/C(=C/Nc1ccc(S(N)(=O)=O)cc1)C(=O)N2`, for which the inhibition came to 21.8%.

Regarding `CN(C)CCCNc1nccc(-c2c(-c3ccc(F)cc3)nn3cc(C(F)(F)F)ccc23)n1`, the inhibition was -2.76%.

`CCC(=O)Nc1ccc(C)c(-c2ccc(C(=O)NCC3CC3)cc2)c1`: the inhibition was determined as 3.84%.

For the molecule `NS(=O)(=O)c1ccc(Nc2cc(-c3ccc(O)c(F)c3)n[nH]2)cc1`, the inhibition was 53.3%.

As for `COc1cc2ncn(-c3cc(OCCc4ccccc4)c(C(N)=O)s3)c2cc1OC`, the inhibition came out at 0.55%.

Take `Cc1ccc(C(=O)NC(C)C)cc1-c1ccc(C(=O)NCC2CC2)cc1`: the inhibition is 0.33%.

`NCc1ccc(-n2c(-c3nonc3N)nc3cnccc32)cc1`: the inhibition is 5.13%.

For `COc1cc(Nc2ncc3c(C)nc(-c4cccc(C(F)(F)F)c4)n3n2)cc(OC)c1OC`, the inhibition came out at 3.13%.

For a further test the target is unchanged. The following applies: at 1 µM.
Take `CN(c1ccc(NC(=O)Nc2c(Cl)cccc2Cl)cc1)c1ccnc(Nc2cccc(CS(C)(=O)=O)c2)n1`: the inhibition was found to be 12.2%.

Take `CCS(=O)(=O)c1ccc(OC)c(Nc2ncc(-c3cccc(-c4ccccc4F)c3)o2)c1`: the inhibition was 7.78%.

Turning to `CS(=O)(=O)CCNCc1ccc(-c2ccc3ncnc(Nc4ccc(OCc5ccccc5)c(Br)c4)c3c2)o1`, the inhibition was -1.03%.

In the case of `N#Cc1ccc(Oc2nccc(-c3c(-c4ccc(F)cc4)ncn3C3CCNCC3)n2)cc1`, the inhibition came to 1.99%.

Regarding `Fc1ccc(-c2ncn(C3CCNCC3)c2-c2ccnc(Oc3ccc4c(c3)OCO4)n2)cc1`, the inhibition was determined as 3.44%.

For the molecule `COc1cc(N2CCN(C(C)C)CC2)ccc1Nc1nc(Nc2ccc(F)cc2C(=O)NC[C@@H](O)CO)c2cc[nH]c2n1`, the inhibition was 4.45%.

For the molecule `O=C1NC(=O)C(c2cccc(Cl)c2)=C1Nc1ccc(Cl)c(C(=O)O)c1`, the inhibition worked out at 9.11%.

Consider `NC(=O)c1cc(-c2ccncc2)cc(-c2ccccc2)c1N`, for which the inhibition was determined as 5.38%.

`CS(=O)(=O)CCNCc1cc(-c2cc3c(Nc4ccc(OCc5cccc(F)c5)c(Cl)c4)ncnc3s2)cs1`: the inhibition amounted to 1.47%.

`Cc1ccc(C(=O)NC2CCC2)cc1-c1ccc(C(=O)NCC2CC2)cc1`: the inhibition was 0.45%.

As to `NC(=O)c1cc(-c2ccc(F)cc2)cc(-c2ccncc2)c1N`, the inhibition is -6.47%.

As for `O=C(Nc1n[nH]c2cc(-c3ccccc3)ccc12)C1CC1`, the inhibition amounted to 11.2%.

Regarding `O=C(Nc1n[nH]c2nc(-c3ccc(O)cc3)c(Br)cc12)C1CC1`, the inhibition was determined as 108%.

`C/C(Nc1ccc(S(N)(=O)=O)cc1)=C1/C(=O)Nc2ccccc21`: the inhibition amounted to 56%.

Consider `O=C1Nc2ccccc2/C1=C/Nc1ccc(-n2cncn2)cc1`, for which the inhibition was determined as 13.3%.

For `CCc1nccc2c1nc(-c1nonc1N)n2CC`, the inhibition amounted to 4.67%.

`CCN(CC)Cc1ccc(Nc2nccc(-c3cnn4ncccc34)n2)cc1`: the inhibition was 82.5%.

`Fc1ccc(-c2ncn(C3CCNCC3)c2-c2ccnc(Oc3ccc(F)c(F)c3)n2)cc1`: the inhibition is -0.54%.

For the molecule `C[C@@H](Oc1cc(-n2cnc3ccc(OCC4CCN(C)CC4)cc32)sc1C(N)=O)c1ccccc1Cl`, the inhibition came to 4.03%.

In the case of `COc1ccc2cc(-c3c(-c4ccncc4)nc(-c4ccc([S+](C)[O-])cc4C)n3C)ccc2c1` (stereo not drawn), the inhibition was -1.45%.

Regarding `CN1CCN(CCCNc2nc3ccc(Oc4ccc(NC(=O)Nc5cc(C(F)(F)F)ccc5F)cc4)cc3[nH]2)CC1`, the inhibition worked out at 5.29%.

With `Nc1nccc(-c2c(-c3ccc(F)cc3)ncn2C2CCC(O)CC2)n1` (stereo not drawn), the inhibition was -4.73%.

With `c1ccc(Oc2ccc(Nc3ncc(-c4ccccc4)o3)cc2)cc1`, the inhibition worked out at 1.24%.

With `COc1ccc(-c2ccc3c(NC(=O)C4CC4)n[nH]c3n2)cc1`, the inhibition stood at 10.7%.

On to `O=C(Nc1n[nH]c2nc(-c3ccco3)ccc12)C1CC1`, for which the inhibition is 6.79%.

Regarding `CCS(=O)(=O)c1ccc(OC)c(Nc2ncc(-c3ccccc3Cl)o2)c1`, the inhibition is 3.52%.

Take `CN(C)c1ccc2c(c1)/C(=C/Nc1ccc(S(N)(=O)=O)cc1)C(=O)N2`: the inhibition was 82.6%.

Turning to `CN(C)CCCNc1nccc(-c2c(-c3ccc(F)cc3)nn3cc(C(F)(F)F)ccc23)n1`, the inhibition stood at 3.18%.

For the molecule `CCC(=O)Nc1ccc(C)c(-c2ccc(C(=O)NCC3CC3)cc2)c1`, the inhibition came out at 3.06%.

As to `NS(=O)(=O)c1ccc(Nc2cc(-c3ccc(O)c(F)c3)n[nH]2)cc1`, the inhibition was determined as 78.9%.

Turning to `COc1cc2ncn(-c3cc(OCCc4ccccc4)c(C(N)=O)s3)c2cc1OC`, the inhibition is 3.19%.

Regarding `Cc1ccc(C(=O)NC(C)C)cc1-c1ccc(C(=O)NCC2CC2)cc1`, the inhibition was -0.04%.

For the molecule `NCc1ccc(-n2c(-c3nonc3N)nc3cnccc32)cc1`, the inhibition amounted to 30.4%.

For the molecule `COc1cc(Nc2ncc3c(C)nc(-c4cccc(C(F)(F)F)c4)n3n2)cc(OC)c1OC`, the inhibition is 20.8%.
